Sampled rows, rich in hits. Any-hit rate of the full collection: about 1.8%.
MsrA act = activators of bovine methionine sulfoxide reductase A; 360,000 compounds, 0.3% hits; purified bovine MsrA, absorbance read-out; activation, % at 10.6 µM; AID 602163; in the data active means activation above about 7.5%;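 further: 0% = vehicle and 100% = reference activator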
GC-A act = GC-A (human) enzyme activation; P16066; HEK293 GC-A cells, cGMP TR-FRET, EC30 ANP; 0% at EC30 ANP, 100% saturating ANP; activation, % at 10 µM; 370,000 compounds, 0.14% hits; AID 1671463; in the data active means activation above about 40%
HTR2A ag = activates the mouse 5-HT2A serotonin receptor; P35363; activation, % at 7.6 µM; AID 624169; CHO-K1 mHTR2A beta-arrestin complementation, luminescence; percent of 30 µM serotonin response; 360,000 compounds, 0.66% hits;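 active means activation above a run cutoff, the mean activation of all tested compounds plus 3 SD, cut at about 14% in these data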;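 further: 0% = plate median of compound wells and 100% = 30 µM serotonin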
MsrA inhibitor = bovine MsrA inhibition. purified bovine MsrA, absorbance read-out. 360,000 compounds, 0.75% hits. inhibition, % at 15.5 µM. AID 651718; in the data active means inhibition above about 4.5%;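 further: 0% = vehicle wells with enzyme and 100% = reference inhibitor wells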
NPR2 activator = GC-B (human) receptor activation | AID 1920062 | HEK293-GC-B cells, CNP EC30, cGMP TR-FRET; 0% at EC30 CNP, 100% saturating CNP | 370,000 compounds, 0.11% hits | activation, % at 10 µM | P20594;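 active means activation at 10 µM reaching about 35% in either raw or pattern-adjusted values, limit read from the data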
Target sequence (P20594 whole entry, looked up): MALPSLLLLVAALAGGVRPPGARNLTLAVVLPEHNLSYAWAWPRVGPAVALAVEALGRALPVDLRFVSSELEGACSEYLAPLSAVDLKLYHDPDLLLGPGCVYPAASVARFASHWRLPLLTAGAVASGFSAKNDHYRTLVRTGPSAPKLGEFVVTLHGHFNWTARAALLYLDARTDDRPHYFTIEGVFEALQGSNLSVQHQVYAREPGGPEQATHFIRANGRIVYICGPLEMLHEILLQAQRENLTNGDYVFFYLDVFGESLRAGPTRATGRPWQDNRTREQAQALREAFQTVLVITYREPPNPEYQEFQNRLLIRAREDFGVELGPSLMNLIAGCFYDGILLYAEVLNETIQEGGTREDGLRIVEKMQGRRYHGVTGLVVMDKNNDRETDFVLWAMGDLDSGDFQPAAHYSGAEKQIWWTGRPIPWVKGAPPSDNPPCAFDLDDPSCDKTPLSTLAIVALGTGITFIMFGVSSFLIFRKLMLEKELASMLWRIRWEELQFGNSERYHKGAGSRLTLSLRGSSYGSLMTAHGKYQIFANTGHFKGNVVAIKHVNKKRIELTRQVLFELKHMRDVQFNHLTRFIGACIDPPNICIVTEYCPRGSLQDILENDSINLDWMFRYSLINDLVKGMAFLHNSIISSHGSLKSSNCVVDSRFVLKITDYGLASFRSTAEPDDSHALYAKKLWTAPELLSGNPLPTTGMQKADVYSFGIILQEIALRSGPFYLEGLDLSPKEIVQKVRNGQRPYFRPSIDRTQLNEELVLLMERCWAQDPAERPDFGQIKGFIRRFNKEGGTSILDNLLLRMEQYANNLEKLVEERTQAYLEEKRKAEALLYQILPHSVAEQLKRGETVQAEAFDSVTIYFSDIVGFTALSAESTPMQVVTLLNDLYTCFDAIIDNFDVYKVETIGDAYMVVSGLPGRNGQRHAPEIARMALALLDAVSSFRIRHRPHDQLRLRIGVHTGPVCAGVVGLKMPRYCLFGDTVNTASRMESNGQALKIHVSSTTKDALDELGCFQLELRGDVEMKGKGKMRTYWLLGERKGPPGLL
MOR ag counter = counter-screen for mouse HTR2A agonists: human mu opioid receptor agonists; 2,300 compounds, 5.3% hits; shares compounds with HTR2A ag; U2OS OPRM1 beta-arrestin PathHunter, luminescence; DMSO 0%, DAMGO 9.3 µM 100%; activation, % at 9.3 µM;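 active means mean activation above the mean of DMSO-only wells plus 3 SD, cut at about 0.5% in these data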
m5-HT2A ag conf = mouse HTR2A agonism confirmed; shares compounds with HTR2A ag; CHO-K1 PathHunter beta-arrestin recruitment, luminescence; DMSO 0%, 30 µM serotonin 100%; activation, % at 7.6 µM; 2,300 compounds, 19% hits; AID 624381;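 active means mean activation across triplicates above the hit threshold derived in the original primary screen, cut at about 15% in these data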
An asterisk follows results filed as active; · = no result given.

SMILES | MsrA act | GC-A act | HTR2A ag | MsrA inhibitor | NPR2 activator | MOR ag counter | m5-HT2A ag conf
CCC[C@H]1OC(=O)[C@@H]2CCCN2C(=O)[C@H]([C@H](C)Cc2ccccc2)NC(=O)[C@@H]2CCCN2C(=O)[C@@H]2CCCN2C(=O)[C@H](C(C)C)OC(=O)[C@@H]2CCCN2C(=O)[C@H](C(C)C)NC(=O)C1(C)C | · | 1 | · | · | 3 | · | ·
COc1ccc(-c2cc(C(=O)Nc3ccc(NC(C)=O)cc3)[nH]n2)c(C)c1 | -5 | -5 | 21* | 1 | -6 | -1 | -7
OC(COc1ccc2cc(Br)ccc2c1)CN1CCN(c2ccccn2)CC1 (stereo not given) | -1 | 1 | 24* | 0 | 3 | 0 | 108*
COc1ccc(CN2CCN(C(=O)c3ccco3)CC2)c(OC)c1OC | -1 | -3 | 29* | 0 | 6 | -1 | 78*
O=C(c1cccc(C(=O)N(c2ccccn2)C2CCCCC2)c1)N(c1ccccn1)C1CCCCC1 | -1 | 2 | 30* | 2 | 0 | 0 | 53*
CCN1CCN(C(=O)C2=CC(c3ccc(C)cc3)=NS(=O)(=O)N2C)CC1 | -2 | 1 | -6 | 3 | 2 | · | ·
CCn1c(=O)cc(SCC(=O)NCCCN2CCN(c3ccccc3F)CC2)c2ccccc21 | -2 | -14 | 28* | · | -9 | 0 | 78*
COc1ccc(CN2C(=O)N3Cc4ccccc4C3CS2(=O)=O)cc1 (stereo not given) | · | -4 | · | · | -1 | · | ·
CCCCN1CC[C@@H](C)Oc2cc(Br)ccc2S1(=O)=O | · | -15 | · | · | -9 | · | ·
O=C(CNC(=O)c1ccc(Br)o1)NNC(=O)c1ccccc1O | -2 | 1 | 17* | 0 | -3 | -1 | -4
CCOC(=O)C1=C(CS(=O)(=O)c2ccccc2)NC(=O)NC1c1ccccc1OCC (stereo not given) | -1 | 5 | 17* | 1 | -9 | -1 | -1
COc1ccc(N(CC(=O)Nc2ccccc2C(N)=O)S(=O)(=O)c2ccc(C)c([N+](=O)[O-])c2)cc1 | -3 | -3 | -3 | 2 | -3 | · | ·
COC(=O)c1ccc(/C=N/N2CCN(Cc3ccc(C)cc3C)CC2)cc1 | -10 | -5 | 18* | -1 | -5 | 0 | 15*
COc1ccc(Cl)cc1NC(=O)C(=O)N/N=C/c1cc(C)n(-c2ccc(C)cc2)c1C | -1 | 0 | 18* | 2 | 4 | -1 | -4
Cc1ccc(C)c2[nH]c(=O)c(CCNC(=O)c3ccco3)cc12 | -5 | -3 | 19* | 0 | -4 | 0 | 2
Cc1cccc(Cn2c(NC3CCCC3)nc3c2c(=O)[nH]c(=O)n3C)c1 | -2 | 20 | 9 | -2 | 10 | · | ·
O=[N+]([O-])c1cc(-c2nnc(Nc3ccc(O)cc3)c3ccccc23)ccc1N1CCOCC1 | -12 | 8 | 31* | 1 | 9 | 0 | 21*
O=C(NC1CCCCN(Cc2cccc(C(F)(F)F)c2)C1=O)c1cccc([N+](=O)[O-])c1 (stereo not given) | · | 5 | · | · | 0 | · | ·
COc1cc(/C=N/NC(=O)c2cnccn2)cc(OC)c1OC | -6 | -6 | 4 | 2 | -1 | · | ·
COC(=O)C1CN(Cc2cn(Cc3ccc(Cl)cc3)nn2)CCS(=O)(=O)N1Cc1ccc(C)cc1 (stereo not given) | · | -4 | · | · | -8 | · | ·
Cc1c(NC(=O)C2CC(c3ccc(F)cc3)=NO2)c(=O)n(-c2ccccc2)n1C (stereo not given) | -4 | 5 | 15* | -1 | 0 | 0 | 2
COc1ccc(C2/C=C\CN(C(=O)C3CCCC3)CC(=O)N2Cc2ccc(F)cc2)cc1 (stereo not given) | -9 | -1 | 24* | 2 | 1 | -1 | 62*
CCOC(=O)c1ccc(-c2nnc(-c3ccc(Cl)cc3Cl)o2)cc1 | -11 | 1 | 9 | -1 | 2 | · | ·
Cc1nc2ccccc2c(=O)n1-c1ccc(NS(=O)(=O)c2ccccc2)cc1 | -6 | -1 | 15* | -2 | -4 | 0 | -2
CC(=O)N1CCOc2cc(S(=O)(=O)N3CCN(c4ccccc4)CC3)c(Cl)cc21 | -3 | -7 | 25* | 0 | -4 | -1 | -5
SMILES | MsrA act | GC-A act | HTR2A ag | MsrA inhibitor | NPR2 activator | MOR ag counter | m5-HT2A ag conf
COc1ccc(-n2c(SCC(=O)Nc3cc(C)c(NC(=O)c4ccccc4)cc3OC)nnc2-c2cccnc2)cc1 | · | 1 | · | · | 1 | · | ·
O=C(Cc1ccccc1)NCC(=O)N/N=C/c1ccc([N+](=O)[O-])s1 | 2 | -3 | 18* | 5 | 4 | 0 | -1
Cc1nc(SCC(=O)N2CCN(C(=O)c3cccs3)CC2)c2c(C)c(C)sc2n1 | -2 | 2 | 16* | 2 | 0 | -1 | 1
O=C(CCN1C(=O)c2cccc3cccc(c23)C1=O)NCc1ccco1 | -13 | -1 | 16* | 3 | -5 | -1 | -2
COC(=O)[C@@]12CCCCC=C1N(CCc1ccc(Cl)cc1)C(=O)[C@H]2CC(=O)NCCC(C)C | · | 0 | · | · | 5 | · | ·
Cc1c(Cc2ccc3c(c2)OCO3)sc(NC(=O)c2ccccc2)c1C(N)=O | -4 | 2 | 15* | 2 | 4 | 0 | 2
CCOC(=O)C1=C(CS(=O)(=O)c2ccccc2)NC(=O)NC1c1ccc(OC)c(OC)c1 (stereo not given) | -3 | 2 | 2 | -1 | -1 | · | ·
CN1[C@H](Cc2ccccc2)COc2cc(N3CCCC3)ccc2S1(=O)=O | · | 3 | · | · | -11 | · | ·
CO[C@@H]1CN(C)C(=O)c2ccc(NC(=O)C3CCC3)cc2OC[C@H](C)N(CC2CCCCC2)C[C@H]1C | · | 0 | 21* | 0 | 6 | 0 | -2
CCOc1ccc(-c2csc(N3CCC(C(N)=O)CC3)n2)cc1 | · | 2 | · | · | -2 | · | ·
COc1ccc(-c2ccc(CN3C(C(C)C)C(=O)N(Cc4cn(Cc5ccco5)nn4)CCS3(=O)=O)cc2)cc1 (stereo not given) | 1 | -8 | 18* | -1 | -3 | -1 | -3
Cc1ccn(CCNC(=O)C2CCC(=O)N(CCc3ccc(Cl)cc3)C2)n1 (stereo not given) | -4 | 2 | 24* | -1 | 0 | 0 | -3
CC(C)(C)C(=O)n1nc(-c2ccccc2)oc1=O | -9 | 3 | 16* | -1 | 5 | -1 | -4
O=C(/C=C/[C@H]1O[C@@H](n2ccc(=O)[nH]c2=O)[C@H](O)[C@@H]1O)NCc1ccccc1 | -6 | 0 | 5 | 1 | 3 | · | ·
CC(C)C(=O)OCCCN1C(=O)CCC12CCC(c1ccccc1)CC2 (stereo not given) | · | 1 | · | · | 5 | · | ·

Screens as filed in PubChem BioAssay.
